In PubChem BioAssay (Tox21):
Records with an inconclusive call do not appear. A call without a number means that no potency is given here. Calls of active or inactive are those of the source. Unless noted, calls follow the shape of the dose curve; as a rule, active = well fitted curve in the direction sought with a large enough effect in the repeat runs; inconclusive = weak or mixed curves; inactive = no such curve, though single readings can be large; an effect the other way counts as inactive or inconclusive.

Experiments:
[1] = qHTS assay to identify aromatase inhibitors - cell viability counter screen (AID 743084);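 also: cells stimulated with testosterone during compound exposure; nearly all actives have a fitted effect of over 55% in size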
[2] = target: Aryl hydrocarbon receptor (Homo sapiens) (UniProt P35869); test: qHTS assay to identify small molecule that activate the aryl hydrocarbon receptor (AhR) signaling pathway (AID 743085);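 also: HG2L7.5c1 human HepG2 liver cells with stably integrated DRE-driven firefly reporter; series mostly up to about 70 µM; nearly all actives have a fitted effect of over 15% in size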
Summary of the method: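 Measured in HG2L7.5c1 cells: CellTiter-Fluor signal (30 min incubation, 37C) for viability, then luciferase luminescence (30 min, room temperature). Compound contact time was 24 h at 37C, following a 5 h pre-incubation.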

[3] = qHTS assay to identify small molecule that activate the aryl hydrocarbon receptor (AhR) signaling pathway - cell viability counter screen (AID 743086);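 also: HepG2 liver cells carrying the AhR DRE luciferase reporter; series mostly up to about 70 µM; nearly all actives have a fitted effect of over 45% in size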
Summary of the method: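 HepG2-AhR-luc (HG2L7.5c1) cells, 4000/well, were preincubated 5 h at 37C, exposed to compound in qHTS format for 24 hr at 37C, then given CellTiter-Fluor for 30 min; viability was read as fluorescence in the reporter wells.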

[4] = target: Peroxisome proliferator-activated receptor gamma (Homo sapiens) (UniProt P37231); test: qHTS assay to identify small molecule agonists of the peroxisome proliferator-activated receptor gamma (PPARg) signaling pathway (AID 743094; active = well fitted activation curve with a large enough effect in the signal ratio in the repeat runs, not every such curve was filed as active; the % refers to the signal ratio)
Summary of the method: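 Cell-based bla reporter, HEK293H background, PPARg-driven UAS. Pre-incubation 5 h, 37C, 5% CO2. Compound 17 h, 37C. Substrate 1 h RT; fluorescence.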

[5] = qHTS assay for small molecule agonists of the antioxidant response element (ARE) signaling pathway (AID 743202; active = well fitted activation curve with a large enough effect in the signal ratio in the repeat runs, not every such curve was filed as active; the % refers to the signal ratio; also: potency is read from the fitted curve at half-maximal effect)
Summary of the method: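 Following a 16 h, 37 C exposure of reporter HepG2 cells (ARE-driven beta-lactamase, 2,000 cells/well) to compounds, FRET substrate was applied for 2 h at room temperature and fluorescence intensity recorded.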

[6] = qHTS assay for small molecule agonists of the antioxidant response element (ARE) signaling pathway - cell viability counter screen (AID 743203; calls by dose curve; also: nearly all actives have a fitted effect of over 55% in size)
Summary of the method: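 Measured in the same wells as the beta-lactamase ARE reporter, this read-out is CellTiter-Glo luminescence from HepG2 ARE-bla cells given compounds for 16 hrs.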

[7] = qHTS assay for small molecule activators of the heat shock response signaling pathway - cell viability counter screen (AID 743209); also: nearly all actives have a fitted effect of over 50% in size
Summary of the method: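 Same-well multiplex: after 2.5 h room-temperature incubation with LiveBLAzer B/G substrate and fluorescence reading, CellTiter-Glo reagent was added to HSE-bla HeLa cells that had received compound for 5 h at 37 C; luminescence read after 30 min.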

[8] = qHTS assay for small molecule activators of the heat shock response signaling pathway (AID 743210; active = well fitted activation curve with a large enough effect in the signal ratio in the repeat runs, with a control signal flat, not every such curve was filed as active; the % refers to the signal ratio; also: series mostly up to about 63 µM)
Summary of the method: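 Heat shock element–beta-lactamase HeLa reporter cells; qHTS with compounds for 5 h at 37 C; detection by FRET substrate fluorescence after 2.5 h at RT.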

[9] = qHTS assay to identify small molecule agonists of the peroxisome proliferator-activated receptor delta (PPARd) signaling pathway - cell viability counter screen (AID 743211); also: nearly all actives have a fitted effect of over 55% in size
Summary of the method: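 Following 5 h plating at 37 C and 5% CO2, PPARd UAS-bla HEK293H cells took up test compounds for 17 h. Viability was quantified by luminescence 30 min after CellTiter-Glo addition at room temperature.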

[10] = target: Peroxisome proliferator-activated receptor delta (Homo sapiens) (UniProt Q03181); test: qHTS assay to identify small molecule agonists of the peroxisome proliferator-activated receptor delta (PPARd) signaling pathway (AID 743212; calls by dose curve)
Summary of the method: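 Beta-lactamase reporter read by fluorescence (LiveBLAzer B/G FRET, 2 h, room temperature). Test agents, in DMSO, incubated at 37 C with PPARd-bla HEK293H cells.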

[11] = qHTS assay to identify small molecule antagonists of the peroxisome proliferator-activated receptor delta (PPARd) signaling pathway - cell viability counter screen (AID 743213); also: nearly all actives have a fitted effect of over 50% in size
Summary of the method: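 PPARd-bla HEK293H cells (3000/well) got compound plus 300 nM L165041 agonist for 17 h at 37 C. Viability in the same wells came from CellTiter-Glo luminescence after 30 min at room temperature.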

[12] = target: Bile acid receptor (Homo sapiens) (UniProt Q96RI1); test: qHTS assay to identify small molecule antagonists of the farnesoid-X-receptor (FXR) signaling pathway (AID 743217; active = well fitted inhibition curve with a large enough effect in the signal ratio in the repeat runs, not every such curve was filed as active; the % refers to the signal ratio)
Summary of the method: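 FRET fluorescence after 2 h room-temperature LiveBLAzer loading gives the readout. Prior step: FXR-bla HEK 293T cells, seeded and incubated 5 h, received test compounds plus 50 uM final CDCA for 16 h at 37 °C.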

[13] = qHTS assay to identify small molecule agonists of the farnesoid-X-receptor (FXR) signaling pathway - cell viability counter screen (AID 743218); also: nearly all actives have a fitted effect of over 45% in size
Summary of the method: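 Readout: CellTiter-Glo luminescence, 30 min RT, multiplexed after the FXR-bla FRET reading. HEK 293T FXR-UAS-bla cells received compound 5 h post-plating and were incubated 16 h at 37 C.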

[14] = target: Bile acid receptor (Homo sapiens) (UniProt Q96RI1); test: qHTS assay to identify small molecule agonists of the farnesoid-X-receptor (FXR) signaling pathway (AID 743220; active = well fitted activation curve with a large enough effect in the signal ratio in the repeat runs, not every such curve was filed as active; the % refers to the signal ratio)
Summary of the method: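 FXR-UAS-bla HEK 293T cells carrying a UAS-driven beta-lactamase reporter were plated for 5 h at 37C/5% CO2, then exposed to DMSO-dissolved Tox21 10K compounds for 16 h at 37C. A LiveBLAzer B/G FRET substrate was loaded for 2 h at room temperature before fluorescence reading.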

[15] = qHTS assay to identify small molecule antagonists of the farnesoid-X-receptor (FXR) signaling pathway - cell viability counter screen (AID 743221; active = well fitted cell-killing curve with a large enough effect in the repeat runs, not every such curve was filed as active; also: nearly all actives have a fitted effect of over 50% in size)
Summary of the method: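 Compound effects on cell number were measured as CellTiter-Glo luminescence in HEK 293T cells expressing FXR-UAS-bla, after 16 h at 37 C with 50 uM CDCA (final).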

[16] = target: Vitamin D3 receptor (Homo sapiens) (UniProt P11473); test: qHTS assay to identify small molecule agonists of the vitamin D receptor (VDR) signaling pathway (AID 743222; calls by dose curve)
Summary of the method: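 Following 4 h attachment at 37C, VDR-bla cells (2,000 per well) received DMSO-dissolved compounds or controls. After 16 h incubation, LiveBLAzer B/G FRET substrate was added and fluorescence read 2 h later at room temperature.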

[17] = target: Peroxisome proliferator-activated receptor gamma (Homo sapiens) (UniProt P37231); test: qHTS assay to identify small molecule antagonists of the peroxisome proliferator-activated receptor gamma (PPARg) signaling pathway (AID 743191; calls by dose curve; also: series mostly up to about 63 µM; nearly all actives have a fitted effect of over 30% in size)
Summary of the method: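 GeneBLAzer PPARg UAS-bla HEK293H cells carrying a UAS-driven beta-lactamase reporter were plated at 3000 cells/well, preincubated 5 h at 37C, then given compound for 17 h at 37C; LiveBLAzer B/G FRET substrate was read after 1 h at room temperature.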

[18] = qHTS assay to identify small molecule antagonists of the peroxisome proliferator-activated receptor gamma (PPARg) signaling pathway - cell viability counter screen (AID 743194); also: nearly all actives have a fitted effect of over 55% in size
Summary of the method: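 PPARg-UAS-bla HEK293H cells were plated, rested 5 h at 37 C, then treated with compounds plus rosiglitazone (50 nM final) for 17 h at 37 C; viability was then read by CellTiter-Glo luminescence after 30 min at room temperature.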

[19] = target: Peroxisome proliferator-activated receptor delta (Homo sapiens) (UniProt Q03181); test: qHTS assay to identify small molecule antagonists of the peroxisome proliferator-activated receptor delta (PPARd) signaling pathway (AID 743215; active = well fitted inhibition curve with a large enough effect in the signal ratio in the repeat runs, not every such curve was filed as active; the % refers to the signal ratio;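 also: cells stimulated with agonist L165041 at 300 nM final during compound exposure; series mostly up to about 62 µM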)
Summary of the method: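 Fluorescence from cleaved LiveBLAzer B/G FRET substrate (2 h, room temperature) reports PPARd-driven beta-lactamase in HEK293H UAS-bla cells. Cells had been treated 17 h at 37 C with compound plus 300 nM final L165041.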

[20] = target: Vitamin D3 receptor (Homo sapiens) (UniProt P11473); test: qHTS assay to identify small molecule antagonists of the vitamin D receptor (VDR) signaling pathway (AID 743223; active = well fitted inhibition curve with a large enough effect in the signal ratio in the repeat runs, not every such curve was filed as active; the % refers to the signal ratio)
Summary of the method: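 Beta-lactamase activity in VDR-bla cells is measured by FRET substrate fluorescence (2 h, room temperature) after cells spend 16 h at 37C with test compound and 3 nM final 1alpha,25-dihydroxyvitamin D3.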

Sequence of Peroxisome proliferator-activated receptor delta (Homo sapiens) (Q03181 whole entry, looked up): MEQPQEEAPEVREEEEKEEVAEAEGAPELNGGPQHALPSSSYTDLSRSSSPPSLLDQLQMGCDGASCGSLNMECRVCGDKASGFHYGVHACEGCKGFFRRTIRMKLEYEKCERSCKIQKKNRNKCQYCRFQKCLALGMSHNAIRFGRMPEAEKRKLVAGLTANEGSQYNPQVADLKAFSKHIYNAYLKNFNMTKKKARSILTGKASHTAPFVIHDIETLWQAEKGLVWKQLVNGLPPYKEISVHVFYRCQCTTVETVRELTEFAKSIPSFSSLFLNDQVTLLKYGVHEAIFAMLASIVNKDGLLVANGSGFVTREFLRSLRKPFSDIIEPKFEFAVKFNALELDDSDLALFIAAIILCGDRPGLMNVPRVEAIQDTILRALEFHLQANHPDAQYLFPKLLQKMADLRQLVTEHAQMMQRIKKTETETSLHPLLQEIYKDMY
Sequence of Bile acid receptor (Homo sapiens) (Q96RI1 whole entry, looked up): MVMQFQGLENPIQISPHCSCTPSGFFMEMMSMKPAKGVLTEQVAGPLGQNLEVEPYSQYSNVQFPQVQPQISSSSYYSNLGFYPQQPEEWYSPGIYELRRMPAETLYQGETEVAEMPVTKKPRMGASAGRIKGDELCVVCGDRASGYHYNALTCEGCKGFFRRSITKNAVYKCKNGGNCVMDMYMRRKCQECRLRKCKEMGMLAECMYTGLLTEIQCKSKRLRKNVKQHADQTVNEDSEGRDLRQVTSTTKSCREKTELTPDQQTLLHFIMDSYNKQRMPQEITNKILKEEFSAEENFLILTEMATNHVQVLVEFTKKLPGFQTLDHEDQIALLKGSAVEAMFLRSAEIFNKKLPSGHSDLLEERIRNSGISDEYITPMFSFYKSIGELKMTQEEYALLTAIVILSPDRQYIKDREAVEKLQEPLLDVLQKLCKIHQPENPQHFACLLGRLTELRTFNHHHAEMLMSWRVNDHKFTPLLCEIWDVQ
Sequence of Peroxisome proliferator-activated receptor gamma (Homo sapiens) (P37231 whole entry, looked up): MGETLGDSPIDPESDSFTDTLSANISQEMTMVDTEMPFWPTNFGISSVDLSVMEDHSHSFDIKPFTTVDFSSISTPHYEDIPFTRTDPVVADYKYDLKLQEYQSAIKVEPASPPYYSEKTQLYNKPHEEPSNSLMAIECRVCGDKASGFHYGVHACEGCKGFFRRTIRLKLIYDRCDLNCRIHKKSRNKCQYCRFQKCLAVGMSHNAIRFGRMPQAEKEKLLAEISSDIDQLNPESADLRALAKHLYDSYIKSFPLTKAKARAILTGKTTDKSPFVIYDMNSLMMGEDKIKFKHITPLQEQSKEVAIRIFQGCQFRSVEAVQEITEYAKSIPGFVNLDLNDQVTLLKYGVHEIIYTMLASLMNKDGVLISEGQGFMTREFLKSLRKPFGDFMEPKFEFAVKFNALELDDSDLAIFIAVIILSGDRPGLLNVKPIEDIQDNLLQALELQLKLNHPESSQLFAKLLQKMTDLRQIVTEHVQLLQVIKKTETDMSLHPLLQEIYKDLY
Sequence of Vitamin D3 receptor (Homo sapiens) (P11473 whole entry, looked up): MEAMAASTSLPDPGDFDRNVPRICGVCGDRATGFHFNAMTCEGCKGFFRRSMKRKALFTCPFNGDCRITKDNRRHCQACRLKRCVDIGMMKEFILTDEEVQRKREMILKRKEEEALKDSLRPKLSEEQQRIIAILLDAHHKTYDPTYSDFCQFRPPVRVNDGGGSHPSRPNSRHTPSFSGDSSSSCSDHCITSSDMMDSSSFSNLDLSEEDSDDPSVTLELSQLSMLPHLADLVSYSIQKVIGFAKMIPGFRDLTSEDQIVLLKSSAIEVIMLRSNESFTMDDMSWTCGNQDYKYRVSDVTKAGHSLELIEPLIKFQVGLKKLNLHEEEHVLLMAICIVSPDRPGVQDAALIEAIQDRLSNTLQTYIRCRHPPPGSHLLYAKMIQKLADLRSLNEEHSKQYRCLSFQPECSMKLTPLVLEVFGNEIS
Sequence of Aryl hydrocarbon receptor (Homo sapiens) (P35869 whole entry, looked up): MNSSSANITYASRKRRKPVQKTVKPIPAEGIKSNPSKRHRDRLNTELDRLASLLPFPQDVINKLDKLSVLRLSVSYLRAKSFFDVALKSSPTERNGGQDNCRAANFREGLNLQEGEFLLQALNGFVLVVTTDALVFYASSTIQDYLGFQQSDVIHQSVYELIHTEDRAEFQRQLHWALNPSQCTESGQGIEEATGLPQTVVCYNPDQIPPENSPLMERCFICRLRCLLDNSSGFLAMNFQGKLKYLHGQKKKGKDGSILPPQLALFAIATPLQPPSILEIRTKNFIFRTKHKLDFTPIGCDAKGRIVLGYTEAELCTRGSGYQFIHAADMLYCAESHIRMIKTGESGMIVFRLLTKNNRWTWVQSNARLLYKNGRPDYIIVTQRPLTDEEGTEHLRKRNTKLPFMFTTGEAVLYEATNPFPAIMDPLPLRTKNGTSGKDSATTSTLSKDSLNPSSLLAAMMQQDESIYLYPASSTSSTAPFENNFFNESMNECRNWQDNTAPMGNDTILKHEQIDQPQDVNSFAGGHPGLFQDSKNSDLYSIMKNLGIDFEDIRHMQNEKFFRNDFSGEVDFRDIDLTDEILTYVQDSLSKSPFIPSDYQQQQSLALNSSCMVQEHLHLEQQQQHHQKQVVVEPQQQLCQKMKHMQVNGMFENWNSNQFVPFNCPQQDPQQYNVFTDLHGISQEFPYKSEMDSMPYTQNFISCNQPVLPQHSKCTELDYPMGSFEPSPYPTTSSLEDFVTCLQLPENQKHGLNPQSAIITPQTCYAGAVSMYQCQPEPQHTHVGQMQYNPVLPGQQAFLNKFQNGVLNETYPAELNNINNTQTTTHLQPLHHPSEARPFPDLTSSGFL

CC(C)CC=O
Potency [1]: inactive | Potency [2]: inactive | Potency [3]: inactive | Potency [4]: inactive | Potency [5]: inactive | Potency [6]: inactive | Potency [7]: inactive | outcome [8]: inactive | Potency [9]: inactive | outcome [10]: inactive | Potency [11]: inactive | outcome [12]: inactive | Potency [13]: inactive | outcome [14]: inactive | Potency [15]: inactive | outcome [16]: inactive

CC(=O)Nc1ccc(/C=N/NC(N)=S)cc1
Potency [1]: inactive | Potency [2]: inactive | Potency [3]: inactive | Potency [17]: inactive | Potency [18]: inactive | Potency [5]: inactive | Potency [6]: inactive | Potency [7]: inactive | outcome [8]: inactive | Potency [9]: inactive | outcome [10]: inactive | Potency [11]: inactive | outcome [19]: inactive | Potency [15]: inactive | outcome [16]: inactive | Potency [20]: inactive

CN1CCN(C2=Nc3ccccc3Sc3ccc(Cl)cc32)CC1
Potency [1]: inactive | Potency [2]: inactive | Potency [3]: inactive | Potency [17]: inactive | Potency [18]: inactive | Potency [5]: inactive | Potency [6]: inactive | Potency [7]: inactive | outcome [8]: inactive | Potency [9]: inactive | outcome [10]: inactive | Potency [11]: inactive | outcome [19]: inactive | Potency [15]: inactive | Potency [20]: inactive

CC(=O)N(O)CCCCCNC(=O)CCC(=O)N(O)CCCCCNC(=O)CCC(=O)N(O)CCCCCN
Potency [1]: inactive | Potency [2]: inactive | Potency [3]: inactive | Potency [4]: inactive | Potency [18]: inactive | Potency [6]: inactive | Potency [7]: inactive | outcome [8]: inactive | Potency [9]: inactive | outcome [10]: inactive | Potency [11]: inactive | outcome [19]: inactive | Potency [15]: inactive | outcome [16]: inactive | Potency [20]: inactive

O=C(c1ccccc1)c1ccc2n1CCC2C(=O)O (stereo not given)
Potency [1]: inactive | Potency [2]: inactive | Potency [3]: inactive | Potency [17]: inactive | Potency [18]: inactive | Potency [5]: inactive | Potency [6]: inactive | Potency [7]: inactive | outcome [8]: inactive | Potency [9]: inactive | Potency [11]: inactive | Potency [13]: inactive | Potency [15]: inactive

CC(C)(C)C(=O)OCOP(=O)(COCCn1cnc2c(N)ncnc21)OCOC(=O)C(C)(C)C
Potency [1]: inactive | Potency [2]: inactive | Potency [3]: inactive | Potency [4]: inactive | Potency [5]: 2110 nM (active) | Potency [6]: inactive | Potency [7]: inactive | outcome [8]: inactive | Potency [9]: inactive | Potency [11]: inactive | Potency [13]: inactive

CCOC(=O)C1=NN(c2ccccc2)C(=O)C1
Potency [1]: inactive | Potency [2]: inactive | Potency [3]: inactive | Potency [17]: inactive | Potency [18]: inactive | Potency [5]: inactive | Potency [7]: inactive | outcome [8]: inactive | Potency [11]: inactive | outcome [19]: inactive | outcome [14]: inactive | Potency [15]: inactive | outcome [16]: inactive | Potency [20]: inactive

CN(C)CCCOc1nn(Cc2ccccc2)c2ccccc12
Potency [1]: inactive | Potency [2]: inactive | Potency [3]: inactive | Potency [4]: inactive | Potency [18]: inactive | Potency [6]: inactive | Potency [7]: inactive | outcome [8]: inactive | outcome [10]: inactive | outcome [19]: inactive | Potency [13]: inactive | Potency [15]: inactive

CCCCOC(=O)/C=C\C(=O)OCCCC
Potency [1]: inactive | Potency [2]: inactive | Potency [3]: inactive | Potency [4]: inactive | Potency [18]: inactive | Potency [6]: inactive | Potency [7]: inactive | Potency [9]: inactive | Potency [11]: inactive | Potency [13]: inactive | outcome [14]: inactive | Potency [15]: inactive | outcome [16]: inactive | Potency [20]: inactive

CC1=CCC(C(C)C)C=C1 (stereo not given)
Potency [1]: inactive | Potency [2]: inactive | Potency [3]: inactive | Potency [4]: inactive | Potency [18]: inactive | Potency [6]: inactive | Potency [7]: inactive | outcome [8]: inactive | Potency [9]: inactive | Potency [11]: inactive | Potency [13]: inactive | Potency [15]: inactive

CCN(CC)CCc1nc(-c2ccccc2)no1
Potency [1]: inactive | Potency [2]: inactive | Potency [3]: inactive | Potency [4]: inactive | Potency [18]: inactive | Potency [6]: inactive | Potency [7]: inactive | outcome [8]: inactive | Potency [9]: inactive | outcome [10]: inactive | Potency [11]: inactive | outcome [19]: inactive | Potency [13]: inactive | Potency [15]: inactive

O=C=NC1CCC(CC2CCC(N=C=O)CC2)CC1 (stereo not given)
Potency [1]: inactive | Potency [2]: inactive | Potency [3]: inactive | Potency [4]: inactive | Potency [18]: inactive | Potency [5]: inactive | Potency [6]: inactive | Potency [7]: inactive | outcome [10]: inactive | Potency [11]: inactive | outcome [16]: inactive | Potency [20]: inactive

CC(C)CCCCCCOC(=O)c1ccc(C(=O)OCCCCCCC(C)C)c(C(=O)OCCCCCCC(C)C)c1
Potency [1]: inactive | Potency [2]: inactive | Potency [3]: inactive | Potency [4]: inactive | Potency [18]: inactive | Potency [6]: inactive | Potency [7]: inactive | outcome [8]: inactive | Potency [9]: inactive | outcome [10]: inactive | Potency [11]: inactive | outcome [19]: inactive | Potency [13]: inactive | Potency [15]: inactive | outcome [16]: inactive | Potency [20]: inactive
